# RAD52 inh = inhibitors of human RAD52 DNA annealing. recombinant RAD52 DNA annealing, FRET fluorescence. inhibition, % at 18.7 µM. 360,000 tested, 0.46% active. AID 651710. P43351;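 active means every replicate showing at least 50% inhibition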
# Target sequence (P43351 whole entry, looked up): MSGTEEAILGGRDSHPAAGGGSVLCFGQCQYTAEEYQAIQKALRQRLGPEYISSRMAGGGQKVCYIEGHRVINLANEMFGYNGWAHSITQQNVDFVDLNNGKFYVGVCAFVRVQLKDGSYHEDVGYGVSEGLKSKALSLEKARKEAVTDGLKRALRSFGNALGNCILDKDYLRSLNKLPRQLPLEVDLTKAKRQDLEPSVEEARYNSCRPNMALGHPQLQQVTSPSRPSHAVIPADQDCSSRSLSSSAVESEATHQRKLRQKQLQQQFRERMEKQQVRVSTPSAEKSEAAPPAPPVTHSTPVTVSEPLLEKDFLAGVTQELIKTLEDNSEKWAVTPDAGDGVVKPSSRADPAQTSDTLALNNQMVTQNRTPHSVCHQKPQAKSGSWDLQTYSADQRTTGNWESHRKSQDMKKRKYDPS
# RAD54 inh = RAD54 (human) branch migration inhibition | inhibition, % at 10.4 µM | 360,000 tested, 0.14% active | RAD54 Holliday junction branch migration, FAM/BHQ fluorescence | Q92698;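 active means mean normalized replicate activity at least 40 and at least half of replicates scoring 40 or more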;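 further: 0% = median of neutral control wells and 100% = median of positive control wells; inhibitors cause a drop in the FAM fluorescence signal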
# F508del corr = correctors of CFTR F508del function in bronchial epithelial cells | CFBE cells, YFP halide quenching; stimulated with forskolin plus potentiator P3; % fluorescence drop versus neutral controls | activity (quench increase), % at 7.58 µM | 350,000 tested, 0.36% active;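 active means mean added fluorescence quench of at least 8% versus neutral control, with both replicates also reaching 8%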;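 further: cells transiently co-express mutant CFTR-F508del with the halide-sensitive YFP; corrector assay measuring rescue of mutant channel to the surface after 24 h compound exposure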
# EWS-Fli block = blocks EWS/Fli oncoprotein-driven transcription. 350,000 tested, 0.67% active. inhibition, % at 12.6 µM. AID 651661. A673 NR0B1-luciferase reporter, viability-normalised;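 active means mean inhibition of at least 50% after viability correction, with every replicate also passing that limit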;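 further: firefly luciferase signal divided by Alamar Blue viability fluorescence both relative to DMSO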
# GSIS activator = primary screen for activators of insulin secretion dependent on glucose, INS-1E cells, GLuc reporter luminescence | 370,000 tested, 0.61% active | INS-1E GLuc reporter insulin secretion, 2-3 h | AID 743287 | activation, % at 16.6 µM;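 active means lowest replicate activation of at least 40%, so every replicate reaches that level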;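 further: 0% = median of neutral control wells and 100% = median of IBMX positive control wells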
# LGR2 antag = blocks bursicon-induced cAMP signaling via Drosophila LGR2 | HEK293 LGR2, CRE-luciferase, bursicon-stimulated, 4 h | inhibition, % at 9.99 µM | 380,000 tested, 0.35% active | AID 720647;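 active means drop in luminescence signal, shown as inhibition above about 50% in the replicate tests, limit read from the data, passing the limit was not always enough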;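 further: agonist challenge used bursicon conditioned medium at about half maximal strength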
# * = called active by the depositor; ? = inconclusive; nt = not tested or not shown. Most compounds without a hit are left out; they make up all but 1.8% or so of the library.
SMILES,RAD52 inh,RAD54 inh,F508del corr,EWS-Fli block,GSIS activator,LGR2 antag
O=C1NC[C@@H](c2ccccc2)OC(=O)[C@H](Cc2ccc(F)cc2)C/C=C\C[C@H]1CC(=O)N(CCO)Cc1ccccc1,-15,9,-2,0,-31,-4
CCOc1ccc(NC(=O)c2cnccn2)cc1,nt,1,nt,nt,nt,nt
S=C(NCCc1ccccc1)Nc1nccs1,-10,4,9.2*,-63,2,-34
COc1cc(-c2cnc3c(NC=O)cc(-c4ccsc4)cn23)cc(OC)c1OC,-13,-7,-3,56*,-12,-21
CCN(CC)C1Oc2cc3c(cc2C(c2cccc(OC)c2O)C1C)OCO3 (centres undefined),-10,nt,-2,17,nt,-1
C[C@H](CO)N1C[C@H](C)[C@H](CN(C)Cc2ccccn2)Oc2cc(C#CC3CC3)ccc2S1(=O)=O,-5,-2,4,5,-12,10
CN(C)c1ccc(-c2cc(O)c3ncccc3c2)cc1,-12,1,6,-19,8,-26
O=C(CCCC(=O)c1ccccc1)NCc1ccccc1,-7,-16,-4,12,40*,-12
COc1ccc(CC(=O)NCc2ccc(-n3cccc3)cc2)cc1OC,-7,-1,11*,60*,5,7
C[C@H]1CCCCO[C@H](CN(C)Cc2ccc3c(c2)OCO3)[C@@H](C)CN([C@@H](C)CO)C(=O)c2cc(NC(=O)Nc3ccccc3)ccc2O1,56*,-7,-2,-1,-38,0
COc1cc(/C=N/NC(=O)c2cc(-c3c(C)nn(-c4ccccc4)c3C)n[nH]2)ccc1O,18,0,14*,-30,3,-30
CC(c1ccccc1)N1C(=O)c2ccccc2C1(O)Cc1ccccc1 (centres undefined),-13,nt,2,1,-10,10
Cc1c(Cl)cccc1NC(=O)C1CC(=O)N(C2CCCC2)C1 (centres undefined),-10,-6,13*,5,35,1
CC(C)(C)Nc1nc(SCc2ccccc2)nc(N2CCOCC2)n1,nt,-5,nt,nt,nt,nt
Cc1cc(NCc2ccccn2)n2ncc(-c3ccccc3)c2n1,-10,-7,8.5*,-52,-5,-90
COc1ccccc1S(=O)(=O)N1CC[C@@H]2[C@H]1c1cc(-c3ccccc3)ccc1N(C)[C@H]2CO,10,5,0,6,4,16
O=C(CCc1ccccc1)NCC(c1ccco1)N1CCc2ccccc21 (centres undefined),-7,-1,14*,?,-27,-7
C[C@@H]1CN([C@@H](C)CO)C(=O)Cc2cc(NC(=O)C3CCCCC3)ccc2O[C@@H]1CN(C)Cc1ccc(Cl)c(Cl)c1,-15,-5,5,13,-21,39
CN1CCN(c2ccc(NC(=O)c3sc4ccccc4c3Cl)cc2)CC1,32,11,2,19,14,64*
C[C@H]1CCCCO[C@@H](CN(C)C(=O)C2CCCCC2)[C@@H](C)CN([C@@H](C)CO)C(=O)c2cc(NC(=O)Nc3ccc(C(F)(F)F)cc3)ccc2O1,0,28,10*,13,-7,9
COc1ccc(CCC(=O)N2CCN(S(=O)(=O)c3ccc(OC(F)(F)F)cc3)CC2)cc1,-7,-4,16*,2,-25,-19
Cc1ccc2nc(Cl)nc(-c3ccccc3)c2c1,-2,6,2,8,51*,-4
N/C(=N\OC(=O)c1cccc(Br)c1)c1ccccc1,nt,-15,nt,nt,-5,?
O=C(O)CNc1nc(-c2ccccc2)c2cc([N+](=O)[O-])ccc2n1,nt,-3,nt,nt,61*,-27
NCC[C@H]1CC[C@H](NS(=O)(=O)Cc2ccccc2)[C@@H](CO)O1,2,2,0,-5,13,89*
SMILES,RAD52 inh,RAD54 inh,F508del corr,EWS-Fli block,GSIS activator,LGR2 antag
Cc1ccc(C2NC(=O)c3ccccc3N2)c(C)c1 (centres undefined),-23,nt,11*,36,nt,-39
Nc1ccn(C2OC(CO)C(O)C2O)c(=O)n1 (centres undefined),-48,-3,9.7*,39,nt,nt
Cc1cccc(NS(=O)(=O)c2ccc(C)c(C(=O)OCC(=O)Nc3cc(C)on3)c2)c1,nt,-2,nt,nt,-25,nt
O=[N+]([O-])c1ccc2c(c1)c1ccccc1n2CCO,-17,6,-1,5,16,-1
NC(=O)c1ccsc1NC(=O)CSc1ncnc2sccc12,-34,-5,0,-12,57*,-12
COc1ccc2cc(C3(C)NC(=O)N(CC(=O)NCc4ccco4)C3=O)ccc2c1 (centres undefined),nt,0,nt,nt,nt,nt
CC(C)N(C(=O)Nc1ccc2nsnc2c1)C(C)C,-2,nt,0,-26,-23,82*
CCC1=Nc2cc(C(=O)NCc3cccnc3)ccc2Sc2ccc(C)cc21,-13,nt,12*,65*,7,-2
Cc1ccc2c(c1)[C@H]1[C@H](CO2)[C@H](c2ccccc2)[C@]2(C)C(=O)Nc3cc(F)c(F)cc3C(=O)N12,-2,-9,4,59*,-30,19
COc1ccc(C)cc1N/C(N)=N/c1nc(C)cc(C)n1,18,nt,2,12,-3,0
COc1cc(C=CC(=O)c2cc(OC)c(OC)c(OC)c2)cc(OC)c1OC,3,nt,-7,26,-4,57*
CNc1nc(NCc2ccc(C)cc2C)c2sccc2n1,7,-6,0,11,-20,10
N/C(=N\OC(=O)c1ccc(Cl)c(Cl)c1)c1ccccn1,nt,-4,nt,nt,3,68*
CSC(=Nc1ccccc1)N=C(SCc1ccccc1)N(C)C,-3,nt,6,57*,-23,76*
O=C(c1cccc(F)c1)N1CC(=O)N2[C@H](CO)[C@H](c3ccc(C#Cc4ccc(F)cc4)cc3)[C@H]2C1,-26,nt,6,9,-14,6
CCOc1ccccc1Nc1cc(C)nc2ccc(C)cc12,-8,5,2,20,nt,nt

# Screening results as filed in PubChem BioAssay.
